Test [1] deals with Serine/threonine-protein kinase PAK 1 (Homo sapiens) (UniProt Q13153). As to conditions: at 0.1 µM.
Test [2] has the same target. As to conditions: at 1 µM.
In test [3] the target is Serine/threonine-protein kinase PAK 2 (Homo sapiens) (UniProt Q13177). As to conditions: at 0.1 µM.
Test [4] shares this target. As to conditions: at 1 µM.
For test [5], the target named is Serine/threonine-protein kinase PAK 3 (Homo sapiens) (UniProt O75914). As to conditions: at 0.1 µM.
Test [6] has the same target. To be noted: at 1 µM.
Test [7] has as its target Serine/threonine-protein kinase PAK 5 (Homo sapiens) (UniProt Q9P286). As to conditions: at 0.1 µM.
Test [8] shares this target. To be noted: at 1 µM.
The target of test [9] is Serine/threonine-protein kinase PAK 6 (Homo sapiens) (UniProt Q9NQU5). As to conditions: at 0.1 µM.
Serine/threonine-protein kinase PAK 6 (Homo sapiens), sequence (Q9NQU5 whole entry, looked up): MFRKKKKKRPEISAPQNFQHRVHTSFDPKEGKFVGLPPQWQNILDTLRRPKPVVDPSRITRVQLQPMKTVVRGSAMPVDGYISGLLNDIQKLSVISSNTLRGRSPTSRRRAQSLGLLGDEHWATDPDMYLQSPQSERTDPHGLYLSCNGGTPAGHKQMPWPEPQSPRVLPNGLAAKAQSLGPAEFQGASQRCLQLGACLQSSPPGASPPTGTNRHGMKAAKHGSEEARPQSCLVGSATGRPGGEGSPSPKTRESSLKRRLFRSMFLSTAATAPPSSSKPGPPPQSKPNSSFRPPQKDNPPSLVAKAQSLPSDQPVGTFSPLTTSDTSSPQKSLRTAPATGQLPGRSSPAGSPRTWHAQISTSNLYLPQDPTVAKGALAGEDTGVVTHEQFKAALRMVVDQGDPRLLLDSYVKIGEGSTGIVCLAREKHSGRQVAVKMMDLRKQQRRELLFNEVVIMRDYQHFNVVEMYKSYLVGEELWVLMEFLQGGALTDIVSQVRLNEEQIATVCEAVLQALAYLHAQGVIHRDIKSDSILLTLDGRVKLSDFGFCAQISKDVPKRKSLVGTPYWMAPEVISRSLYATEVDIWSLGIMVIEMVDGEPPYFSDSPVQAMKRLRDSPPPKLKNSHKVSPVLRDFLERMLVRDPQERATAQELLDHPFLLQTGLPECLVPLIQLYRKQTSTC
Test [10] has the same target. To be noted: at 1 µM.
The subject of test [11] is Tyrosine-protein kinase ABL1 (Homo sapiens), P00519 [E255K]. As to conditions: at 0.1 µM.
For test [12] the test system is unchanged. To be noted: at 1 µM.
Test [13] relates to Tyrosine-protein kinase ABL1 (Homo sapiens), P00519 [H396P]. To be noted: at 0.1 µM.
For test [14] the test system is unchanged. As to conditions: at 1 µM.
Test [15] deals with Tyrosine-protein kinase ABL1 (Homo sapiens), P00519 [M351T]. As to conditions: at 0.1 µM.
The test system is the same in test [16]. To be noted: at 1 µM.
Test [17] has as its system Tyrosine-protein kinase ABL1 (Homo sapiens), P00519 [Q252H]. As to conditions: at 0.1 µM.
For test [18] the test system is unchanged. As to conditions: at 1 µM.
For test [19], the system named is Tyrosine-protein kinase ABL1 (Homo sapiens), P00519 [T315I]. As to conditions: at 0.1 µM.
Test [20] addresses Serine/threonine-protein kinase 26 (Homo sapiens) (UniProt Q9P289). To be noted: at 1 µM.

In ChEMBL document CHEMBL1961873, “Compounds: GSK PKIS; Assays: Nanosyn kinase panel” (2012) one finds inhibition data, which are given here for 14 compounds.

For orientation: inhibition means the change of the read-out against control, counted positive when it falls.

Serine/threonine-protein kinase PAK 1 (Homo sapiens), sequence (Q13153 whole entry): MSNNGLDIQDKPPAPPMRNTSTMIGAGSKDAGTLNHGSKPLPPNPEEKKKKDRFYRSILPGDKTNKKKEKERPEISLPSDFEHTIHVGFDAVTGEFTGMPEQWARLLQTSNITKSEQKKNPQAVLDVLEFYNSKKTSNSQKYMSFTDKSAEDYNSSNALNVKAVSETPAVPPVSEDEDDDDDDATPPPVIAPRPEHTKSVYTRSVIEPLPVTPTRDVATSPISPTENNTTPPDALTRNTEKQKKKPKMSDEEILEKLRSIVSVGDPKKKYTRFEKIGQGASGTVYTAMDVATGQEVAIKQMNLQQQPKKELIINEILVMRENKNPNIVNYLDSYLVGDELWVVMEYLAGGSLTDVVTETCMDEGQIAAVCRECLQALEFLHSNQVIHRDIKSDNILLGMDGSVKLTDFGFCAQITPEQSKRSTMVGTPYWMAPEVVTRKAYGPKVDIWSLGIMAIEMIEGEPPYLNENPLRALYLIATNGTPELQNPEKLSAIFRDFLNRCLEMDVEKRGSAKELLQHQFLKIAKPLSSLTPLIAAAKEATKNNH
Serine/threonine-protein kinase PAK 3 (Homo sapiens), sequence (O75914 whole entry, looked up): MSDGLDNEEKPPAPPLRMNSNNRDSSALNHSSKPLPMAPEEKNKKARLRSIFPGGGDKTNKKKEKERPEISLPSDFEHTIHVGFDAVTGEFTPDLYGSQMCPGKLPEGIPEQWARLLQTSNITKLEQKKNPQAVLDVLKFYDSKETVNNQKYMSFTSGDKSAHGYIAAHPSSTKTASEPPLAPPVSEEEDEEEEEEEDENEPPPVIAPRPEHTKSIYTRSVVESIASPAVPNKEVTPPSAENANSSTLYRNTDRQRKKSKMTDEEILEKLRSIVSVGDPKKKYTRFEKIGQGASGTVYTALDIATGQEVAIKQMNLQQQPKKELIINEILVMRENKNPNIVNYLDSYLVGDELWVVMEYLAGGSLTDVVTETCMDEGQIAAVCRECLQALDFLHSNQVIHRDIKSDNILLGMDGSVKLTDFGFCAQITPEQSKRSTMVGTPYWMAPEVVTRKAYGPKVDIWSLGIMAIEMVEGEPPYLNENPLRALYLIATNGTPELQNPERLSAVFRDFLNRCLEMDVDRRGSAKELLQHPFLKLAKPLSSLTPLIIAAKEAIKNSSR
Serine/threonine-protein kinase PAK 2 (Homo sapiens), sequence (Q13177 whole entry): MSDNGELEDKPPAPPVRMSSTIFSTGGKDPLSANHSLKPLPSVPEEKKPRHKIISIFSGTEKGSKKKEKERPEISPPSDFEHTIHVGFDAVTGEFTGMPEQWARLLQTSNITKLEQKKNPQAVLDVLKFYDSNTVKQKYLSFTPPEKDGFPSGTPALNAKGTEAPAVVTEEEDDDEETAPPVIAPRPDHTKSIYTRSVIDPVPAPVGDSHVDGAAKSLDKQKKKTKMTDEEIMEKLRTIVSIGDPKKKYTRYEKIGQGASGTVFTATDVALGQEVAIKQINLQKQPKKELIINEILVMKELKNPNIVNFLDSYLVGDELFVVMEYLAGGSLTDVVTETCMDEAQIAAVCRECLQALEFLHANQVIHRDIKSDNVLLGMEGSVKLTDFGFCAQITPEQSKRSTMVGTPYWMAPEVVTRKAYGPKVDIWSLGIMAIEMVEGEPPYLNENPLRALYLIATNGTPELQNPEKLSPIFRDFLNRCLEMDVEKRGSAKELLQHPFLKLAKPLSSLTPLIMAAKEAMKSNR
Serine/threonine-protein kinase PAK 5 (Homo sapiens), sequence (Q9P286 whole entry, looked up): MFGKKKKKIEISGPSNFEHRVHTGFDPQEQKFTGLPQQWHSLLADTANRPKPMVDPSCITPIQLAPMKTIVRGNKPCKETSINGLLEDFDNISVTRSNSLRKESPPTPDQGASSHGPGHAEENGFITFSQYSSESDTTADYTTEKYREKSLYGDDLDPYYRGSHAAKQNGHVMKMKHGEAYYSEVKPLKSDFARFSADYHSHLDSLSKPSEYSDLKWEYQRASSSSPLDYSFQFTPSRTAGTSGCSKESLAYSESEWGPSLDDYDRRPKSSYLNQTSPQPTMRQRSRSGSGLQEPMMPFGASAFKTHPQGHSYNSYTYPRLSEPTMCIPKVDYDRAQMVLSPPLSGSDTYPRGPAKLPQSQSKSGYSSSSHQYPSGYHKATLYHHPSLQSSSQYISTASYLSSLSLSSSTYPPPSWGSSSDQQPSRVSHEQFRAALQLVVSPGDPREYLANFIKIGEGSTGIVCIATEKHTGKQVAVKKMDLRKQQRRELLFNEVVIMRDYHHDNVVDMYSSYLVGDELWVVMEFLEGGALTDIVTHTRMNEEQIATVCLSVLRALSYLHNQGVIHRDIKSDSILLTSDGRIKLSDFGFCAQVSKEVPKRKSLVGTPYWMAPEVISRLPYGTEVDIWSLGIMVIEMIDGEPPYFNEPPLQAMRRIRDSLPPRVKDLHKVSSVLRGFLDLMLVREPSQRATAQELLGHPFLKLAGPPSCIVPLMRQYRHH
Serine/threonine-protein kinase 26 (Homo sapiens), sequence (Q9P289 2-416 limits assumed): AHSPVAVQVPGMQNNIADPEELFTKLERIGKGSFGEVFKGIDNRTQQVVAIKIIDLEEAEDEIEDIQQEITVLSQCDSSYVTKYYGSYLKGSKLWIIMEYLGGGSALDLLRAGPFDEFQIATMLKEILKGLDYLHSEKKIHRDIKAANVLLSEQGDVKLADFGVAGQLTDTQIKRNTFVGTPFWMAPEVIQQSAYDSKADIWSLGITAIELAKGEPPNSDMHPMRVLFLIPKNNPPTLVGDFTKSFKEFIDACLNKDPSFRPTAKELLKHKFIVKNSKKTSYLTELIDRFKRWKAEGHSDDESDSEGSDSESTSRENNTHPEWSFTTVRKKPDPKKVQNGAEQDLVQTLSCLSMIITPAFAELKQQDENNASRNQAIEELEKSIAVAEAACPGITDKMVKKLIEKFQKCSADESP

On to `Nc1ncnc2occ(-c3ccc(NC(=O)Nc4cc(C(F)(F)F)cc(C(F)(F)F)c4)cc3)c12`, for which the inhibition in test [1] came to 4.71%; in test [2], 3.65%; in test [3], 2.1%; in [4], 0.99%; in [5], 2.26%; in test [6] it was 3.84%. The inhibition is 1.39% in [7]; 4.07% in test [8]; 1.06% in [9]; 7.94% in test [10]; 3.79% in [11]; 25.5% in [12]. The inhibition turned out to be 18.5% in test [13]; 68.1% in [14]; 48.5% in test [15]; 80.9% in test [16]; 45% in test [17]; 75.5% in test [18]. For the same compound, the inhibition in test [19] worked out at 42.5%.
On to `COc1cccc(-n2ncc3c(N/N=C/c4cccc(F)c4)ncnc32)c1`, for which the inhibition in test [20] was determined as 2.84%; in test [1], 6.15%; in [2], 6.44%; in [3], 0.05%; in test [4], 0.67%; in [5], 1.51%. For the same compound, the inhibition was 2.17% in test [6]; -1.62% in test [7]; -8.07% in test [8]; 12.7% in test [9]; -4.69% in test [10]; 40.5% in test [11]. The inhibition came to 84.1% in [12]; 51% in [13]; 87.6% in [14]; 52.3% in test [15]; 88% in [16]; 60.9% in [17]. In addition, the inhibition in [18] was 90.3%; in test [19], 10.8%.
Turning to `CS(=O)(=O)Nc1ccc(N/C=C2\C(=O)Nc3ccccc32)cc1`, the inhibition is -0.36% in test [20]; -4.5% in [1]; -3.06% in [2]; -1.89% in test [3]; -3.37% in test [4]; -3.72% in test [5]. The inhibition in test [6] is -2.59%; in test [7] it was -2.35%; in [8] it was 0.84%; in [9] it was -9.71%; in test [10], -8.06%; in test [11] it was -0.28%. Also, the inhibition is 3.16% in test [12]; -0.26% in [13]; 10.9% in test [14]; 1.98% in test [15]; 16.4% in test [16]; 1.09% in test [17]. Besides, the inhibition was determined as 11% in test [18] and 0.68% in [19].
As for `COc1cc2ncn(-c3cc(O[C@H](C)c4ccccc4Cl)c(C(N)=O)s3)c2cc1OC`, the inhibition in test [1] came to 6.45%; in test [2], 4.82%; in test [3], 0.59%; in [4] it was 0.45%; in [5] it was 4.18%; in test [6] it was 6.53%. Moreover, the inhibition in test [7] worked out at 7.14%; in test [8], 3.97%; in test [9], 0.91%; in test [10] it was 11.9%; in test [11], 3.23%; in test [12], 28.1%. Also, the inhibition in [13] amounted to 10.7%; in test [14] it was 49.4%; in [15] it was 9.46%; in [16] it was 48.3%; in test [17], 9.97%; in test [18] it was 43.2%. Besides, the inhibition in [19] turned out to be 11.2%.
As to `CCn1c(-c2nonc2N)nc2c(N3CCCC3)nccc21`, the inhibition in [20] was 0.92%; in [1], 3.59%; in test [2], -4.47%; in test [3], -2.37%; in [4], -1.78%; in test [5], -2.72%. Also, the inhibition in test [6] was -1.25%; in test [7] it was -6.88%; in [9] it was 8.95%; in [10] it was 0.23%; in test [11] it was -0.9%; in [12], -0.63%. The inhibition in [13] is 0.1%; in [14], -1.53%; in test [15], 1.28%; in test [16], -0.55%; in test [17] it was 1.69%; in test [18], -0.47%. In addition, the inhibition in test [19] is -0.16%.
Regarding `Cc1nn(C)c2cc(N(C)c3ccnc(Nc4cccc(S(N)(=O)=O)c4)n3)ccc12`, the inhibition in [20] was 2.03%; in test [1], 5.87%; in test [2], 4.55%; in test [3], 0.68%; in [4], 1.06%; in test [5] it was -1.47%. For the same compound, the inhibition in test [6] is 2.95%; in [8], 5.34%; in test [9] it was -4.18%; in test [10] it was -9.82%; in test [11] it was 27.9%; in test [12], 73.7%. Also, the inhibition in [13] turned out to be 58.2%; in [14], 90%; in test [15], 58.2%; in test [16], 90.2%; in test [17], 45.7%; in test [18] it was 85.4%. Moreover, the inhibition in test [19] stood at 20.3%.
For the compound `CCn1c(-c2nonc2N)nc2cncc(C(=O)N3CC[C@H](N)C3)c21`, the inhibition in test [20] stood at 1.04%; in [1], 10.1%; in [2], 8.87%; in test [3], 1%; in test [4] it was 1.51%; in [5] it was 5.01%. Moreover, the inhibition in test [6] was 4.59%; in [8], 0.61%; in test [9], -1.48%; in test [10] it was 3.33%; in test [11] it was 3.58%; in [12], 2.43%. The inhibition was 5.83% in [13]; 2.94% in test [14]; 2.2% in test [15]; -0.9% in test [16]; 4.86% in [17]; 2.19% in test [18]. For the same compound, in test [19], the inhibition turned out to be 2.09%.
Turning to `NS(=O)(=O)c1cccc(-c2ccc3c(NC(=O)C4CC4)n[nH]c3c2)c1`, the inhibition is -1.17% in [1]; 0.04% in [2]; -1.52% in test [3]; -1.15% in test [4]; -2.1% in [5]; -0.67% in test [6]. Further, the inhibition was 7.33% in test [7]; -5.95% in test [8]; 2.48% in [9]; -8.66% in [10]; 1.26% in test [11]; 7.94% in test [12]. In addition, the inhibition in [13] is 3.4%; in [14], 21.7%; in test [15], 7.02%; in test [16], 20.2%; in test [17], 2.5%; in test [18], 9.03%. For the same compound, in test [19], the inhibition came out at 3.32%.
On to `CS(=O)(=O)CCNCc1nc(-c2ccc3ncnc(Nc4ccc(F)c(Cl)c4)c3c2)cs1`, for which the inhibition in test [20] is 0.43%; in test [1], 2.77%; in test [2], 4.21%; in [3] it was 1.56%; in test [4], 1.25%; in test [5] it was 2%. Besides, the inhibition is 3.08% in [6]; 2.01% in [7]; 8.16% in [8]; 5.79% in test [9]; 0.67% in test [10]; 2.57% in test [11]. In addition, the inhibition in test [12] amounted to 10.6%; in test [13] it was 5.57%; in test [14] it was 16.2%; in [15] it was 0.97%; in test [16] it was 12.9%; in test [17], 3.6%. Further, the inhibition in test [18] was determined as 16%; in [19], 1.06%.
For `O=C1NC(=O)C(N2CCc3ccccc32)=C1c1ccc(Cl)cc1`, the inhibition in test [20] was -1.05%; in [1] it was 8.65%; in test [2] it was 7.01%; in [3], 2.34%; in test [4], 1.81%; in test [5], 5.1%. Further, the inhibition in [6] was 5.8%; in [7], 0.62%; in test [8], -2.87%; in [9] it was 2.3%; in test [10] it was -5.45%; in test [11], 4.83%. Besides, the inhibition was 4.21% in [12]; 6.7% in test [13]; 2.97% in test [14]; 3.31% in test [15]; 3.23% in test [16]; 6.26% in test [17]. In addition, the figures for the inhibition in [18] and in [19] were 3.84% and 2.02%, respectively.
In the case of `Cc1cc(O)cc(C)c1/C=C/c1cncc(-c2nn[nH]n2)c1`, the inhibition in test [20] turned out to be 0.45%; in test [1], 6.83%; in test [2] it was 7.1%; in test [3], 2.28%; in [4], 2.67%; in test [5] it was 4.55%. In addition, the inhibition in [6] was 5.43%; in test [7], 1.47%; in test [8] it was -1.45%; in test [9], 7.17%; in test [10], -4.74%; in [11], 17.8%. In addition, the inhibition came to 79.3% in test [12]; 21.5% in [13]; 79.8% in test [14]; 17.1% in [15]; 79.9% in test [16]; 23.1% in test [17]. The inhibition in test [18] turned out to be 81.6%; in [19], 2.2%.
Turning to `NC(=O)c1ccc(-c2nc(-c3ccccn3)c(-c3ccc4c(c3)OCO4)[nH]2)cc1`, the inhibition in test [20] came out at 2.93%; in test [1], 4.04%; in test [2], 5.77%; in test [3] it was 0.67%; in test [4], 1.08%; in [5] it was 2.68%. Moreover, the inhibition was 2.97% in test [6]; -3.79% in test [7]; -0.72% in [8]; -8.04% in [9]; -5.81% in test [10]; 3.49% in test [11]. Further, the inhibition was determined as 4.45% in test [12]; 1.34% in test [13]; 6.63% in test [14]; 0.6% in test [15]; 3.86% in test [16]; 0.7% in test [17]. For the same compound, the inhibition stood at 3.91% in test [18] and 1.95% in [19].
Take `CC1=C(C(=O)Nc2ccc3[nH]ncc3c2)C(c2ccc3ccccc3c2)CC(=O)N1` (stereo not drawn): the inhibition in test [20] was -3.47%; in test [1] it was 0.76%; in [2], 4.95%; in test [3], -0.2%; in [4], 2.46%; in test [5] it was 2.14%. The inhibition in test [6] is 0.85%; in [7], -1.65%; in test [8], 3.39%; in [9], -2.35%; in test [10], -2.6%; in test [11] it was 2.56%. Further, the inhibition in test [12] stood at 3.94%; in [13], 3.48%; in test [14] it was 12.3%; in [15], 3.47%; in test [16] it was 14.9%; in test [17], 3.89%. For the same compound, the values for the inhibition in test [18] and in test [19] were 17.1% and 5.08%, respectively.
As for `CNC(=O)c1cncc(/C=C/c2c(Cl)cccc2Cl)c1`, the inhibition in test [20] was -0.15%; in [1], 4.17%; in test [2], 11%; in [3] it was 1.59%; in test [4], 0.88%; in [5], 4.45%. The inhibition is 5.48% in test [6]; 5.92% in [7]; 6.55% in [8]; -7.96% in test [10]; 3.46% in test [11]; 33.3% in [12]. Moreover, the inhibition in [13] was 9.69%; in test [14] it was 47.2%; in test [15] it was 6.02%; in [16], 42.2%; in test [17], 8.15%; in test [18] it was 41.9%. The inhibition in test [19] is -0.11%.
